LYPLA2 counter = LYPLA2 (human) inhibition in PME1 counter-screen. 320,000 tested, 0.38% active. recombinant LYPLA2, FP-Rh probe fluorescence polarization. AID 2177. inhibition, % at 5.9 µM;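 active = inhibition above the screen-wide mean plus 3 SD, limit set per campaign, cut at about 26% in these data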;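 also: 0% = LYPLA2 with DMSO and 100% = wells lacking LYPLA2 enzyme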
LYPLA1 inh = counter-screen for PME1 inhibitors: inhibitors of human LYPLA1. recombinant LYPLA1, FP-Rh probe fluorescence polarization. inhibition, % at 5.9 µM. 320,000 tested, 0.16% active. AID 2174;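 active = inhibition above the mean of all tested compounds plus 3 SD, set per campaign, cut at about 14% in these data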;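 also: inhibitors block serine hydrolase probe labeling of LYPLA1 so polarization falls; 0% = enzyme with DMSO and 100% = wells lacking LYPLA1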
Target sequence (O75608 whole entry, looked up): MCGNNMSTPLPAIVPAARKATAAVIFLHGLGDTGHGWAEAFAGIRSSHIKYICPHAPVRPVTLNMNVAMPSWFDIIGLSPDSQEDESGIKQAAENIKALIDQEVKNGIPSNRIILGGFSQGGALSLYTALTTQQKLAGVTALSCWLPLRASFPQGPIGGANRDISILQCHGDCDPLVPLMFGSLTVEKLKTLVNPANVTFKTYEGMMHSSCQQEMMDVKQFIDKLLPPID
PREPL inhibitor = inhibitors of human prolyl oligopeptidase-like enzyme PREPL | Q4J6C6 | recombinant PREPL, fluorescence polarization activity-based probe | inhibition, % at 5.96 µM | 320,000 tested, 0.68% active | AID 2751; in the data active = inhibition above about 43%;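 also: 0% = enzyme with DMSO and 100% = wells lacking enzyme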
PME-1 inh = blocks human protein phosphatase methylesterase 1; recombinant PME-1, FP-Rh probe fluorescence polarization; inhibition, % at 5.9 µM; AID 2130; 320,000 tested, 0.53% active; Q9Y570;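 active = inhibition above the campaign mean of all compounds plus 3 SD, cut at about 26% in these data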;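 also: competitive labeling of PME-1 active site by serine hydrolase directed probe; 0% = PME-1 with DMSO and 100% = wells lacking PME-1 enzyme; inhibitors block probe labeling so polarization falls and inhibition rises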
Target sequence (Q9Y570 whole entry, looked up): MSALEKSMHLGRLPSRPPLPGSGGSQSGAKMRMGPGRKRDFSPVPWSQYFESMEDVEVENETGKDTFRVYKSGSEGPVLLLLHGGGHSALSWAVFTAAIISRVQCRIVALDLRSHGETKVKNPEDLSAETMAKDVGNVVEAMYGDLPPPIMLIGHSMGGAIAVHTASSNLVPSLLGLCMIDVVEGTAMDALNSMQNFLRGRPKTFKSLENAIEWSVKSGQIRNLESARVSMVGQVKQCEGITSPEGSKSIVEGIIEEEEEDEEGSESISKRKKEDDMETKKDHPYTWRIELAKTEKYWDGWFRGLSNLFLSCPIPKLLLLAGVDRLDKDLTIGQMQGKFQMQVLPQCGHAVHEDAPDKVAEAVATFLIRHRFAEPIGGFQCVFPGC
Fam108B inh = Fam108B inhibition, counter-screen for RBBP9 inhibitors. AID 1947. 300,000 tested, 0.33% active. inhibition, % at 9.51 µM. recombinant Fam108B, FP-Rh probe fluorescence polarization;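 active = inhibition above the screen mean inhibition plus 3 SD, computed separately per campaign, cut at about 18% in these data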;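 also: inhibitors lower polarization as less probe binds the enzyme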
Fam108b confirm = confirmation of mouse Fam108b serine hydrolase inhibitors. shares compounds with Fam108B inh. recombinant Fam108b, FP-Rh probe fluorescence polarization. inhibition, % at 9.51 µM. 930 tested, 44% active. AID 1978;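 active = inhibition above a limit from the primary screen, the mean over all compounds plus 3 SD, cut at about 19% in these data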;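 also: 0% = median of active Fam108b wells and 100% = catalytically dead S170A mutant; inhibitors free the probe so polarization falls as inhibition rises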
Fam108b ABPP HTS = inhibits mouse Fam108b in gel-based ABPP. shares compounds with Fam108B inh. recombinant Fam108b, fluorophosphonate probe. inhibition, % at 20 µM. 260 tested, 44% active; in the data active = inhibition above about 40%
Starred values were filed as active, the others as inactive; · = not tested or not shown. The list is not random: actives were taken first. Their share in the collection is about 1.3%.

SMILES	LYPLA2 counter	LYPLA1 inh	PREPL inhibitor	PME-1 inh	Fam108B inh	Fam108b confirm	others
O=C(c1ccco1)N1CCN(c2ccc([N+](=O)[O-])c(N3CCOCC3)c2)CC1	2	-2	5	1	1	·
O=C(COC(=O)c1cc(S(=O)(=O)N2CCOCC2)ccc1F)NCc1ccc2c(c1)OCO2	·	·	1	·	·	·
O=C(CNc1cccc2ccccc12)N/N=C/c1ccc[nH]1	-5	-1	16	-3	0	·
O=C1OC(Nc2cc(Br)cc3cccnc23)c2ccccc21 (configuration not stated)	17	11	33	28*	47*	7
C/C(=N\NC(=O)c1ccc(-c2ccccc2)cc1)C1C(=O)c2ccccc2C1=O	5	10	10	17	27*	25*
O=C(CSc1ccc(F)cc1)Nc1ccc2c(c1)C(=O)NC2=O	-1	-1	3	-2	-3	·
Cc1ccc(O)c(C(=O)c2cc(C#N)c(=O)n(-c3nccs3)c2)c1	-7	-7	12	33*	8	·
Cc1cc2cc(CNC(=O)c3cc4ccccc4o3)ccc2n1C	5	1	65*	3	5	·
CCOC(=O)c1cnc2ccc(C(=O)OC)cc2c1Nc1ccc(C(=O)O)cc1	1	-2	-3	1	1	·
COC(=O)CCC(=O)OC1(C)C(=O)C2=CN(c3ccc(OC)cc3)C(c3ccc(OC)cc3)=CC2=C(Br)C1=O (configuration not stated)	-2	0	37	8	5	·
O=C(c1cc(O)c(O)c([N+](=O)[O-])c1)c1ccccc1F	2	-1	-3	12	49*	91*	Fam108b ABPP HTS=0
COc1ccc(N2CCN(CC(=O)c3ccccc3)CC2)cc1	1	2	15	5	2	·
O=C(c1ccc(Br)o1)N1CCN(C/C=C/c2ccccc2)CC1	5	4	-14	-6	1	·
Cc1c(Br)c([N+](=O)[O-])nn1CC(=O)N1CCc2ccccc2C1	7	7	14	-2	2	·
CCc1nnc(NC(=O)c2sc3nc4c(cc3c2N)CCCCC4)s1	3	-2	19	28*	2	·
c1ccc(-c2cc3c(ccc4nonc43)nn2)cc1	1	0	12	-1	-3	·
CN(C)CCCNS(=O)(=O)c1ccc(N2CCC(c3ccc(Cl)cc3)=N2)cc1	4	11	70*	4	7	·
O=C1OC(Nc2ncccn2)c2ccccc21 (configuration not stated)	4	1	11	-1	3	·
Nc1c(S(=O)(=O)c2cccc(Cl)c2)c2nc3ccccc3nc2n1/N=C/c1ccc(O)c(O)c1	-6	-24	65*	51*	77*	140*
O=C(C1CCCN(S(=O)(=O)c2cccc3nonc23)C1)N1CCN(c2cccc(Cl)c2)CC1 (configuration not stated)	16	0	32	5	2	·
O=c1c2ccccc2nc(/C=C/c2cc(Br)ccc2O)n1CCO	-16	-9	-1	14	-3	·
C=C(C)Cn1c(SCC(=O)N/N=C/c2c(O)ccc3ccccc23)nc2ccccc2c1=O	-8	-4	3	-10	29*	-15
O/N=C/c1ccccc1Oc1ccc(Cl)cc1	9	0	-3	3	0	·
O=C(CCC(=O)c1ccc(Cl)cc1)OCn1nnc2ccccc2c1=O	·	·	11	·	·	·
CCCOc1ccc(C2C3=C(Nc4nc(N)[nH]c(=O)c42)c2ccccc2C3=O)cc1 (configuration not stated)	-6	-14	15	13	23*	19*
SMILES	LYPLA2 counter	LYPLA1 inh	PREPL inhibitor	PME-1 inh	Fam108B inh	Fam108b confirm	others
Cc1nc2scc(-c3ccc(Cl)cc3)c2c(=O)o1	4	1	6	-7	46*	79*	Fam108b ABPP HTS=80*
CCCCn1nc(CC(=O)NCCN(CC)CC)c2ccccc2c1=O	3	0	-5	0	-2	·
O=C(Nc1cc(C(F)(F)F)ccc1N1CCOCC1)C1CCCO1 (configuration not stated)	·	·	16	·	·	·
O=C(CCCN1C(=O)c2cccc3cccc(c23)C1=O)NCc1cccs1	-7	-5	-16	1	22*	27*
O=c1cnnc(NCc2ccccc2)[nH]1	-3	-3	-3	-5	22*	2
CCN=c1scc(C)n1/N=C/c1cc(Br)c(O)c(Br)c1	14	10	26	6	21*	9
Cc1nn(-c2ccccc2)c(N2CCCC2)c1/C=N/NC(=O)c1cc2ccccc2cc1O	1	-10	9	38*	27*	9
O=C(NCCc1c[nH]c2ccccc12)C(=O)NCC(c1ccco1)N1CCN(c2ccc(F)cc2)CC1 (configuration not stated)	-3	-3	16	0	-2	·
COc1ccc(NC(=O)c2cc3c(-c4ccc(OC)c(OC)c4)nn(C)c3s2)cc1OC	2	9	26	17	46*	-1
O=S(=O)(c1ccc(Cl)cc1)N1CCN(CCc2ccncc2)CC1	2	1	2	2	-1	·
Brc1csc(C=NNc2nc3ccccc3s2)c1	·	·	·	·	·	·	Fam108b ABPP HTS=70*
COC(=O)c1ccc2c(=O)n(CCCCCC(=O)NC(C)C)c(=O)[nH]c2c1	5	-1	1	-7	4	·
O=[N+]([O-])c1cccc(-c2csc(N/N=C/c3cccc(O)c3)n2)c1	-10	-14	24	11	32*	31*
O=C(O)CN=CC1=C(O)CC(c2ccccc2)CC1=O (configuration not stated)	1	-4	16	-8	-7	·
CN(/N=C/c1ccc(O)cc1O)c1nc(-c2ccccc2)cc(-c2ccccc2)n1	8	-9	28	23	33*	19*
COc1cccc2c1C(=O)c1c(O)c3c(c(O)c1C2=O)C[C@@](O)(C(C)=O)C[C@@H]3O[C@H]1C[C@H](N)[C@H](O)[C@H](C)O1	·	·	·	·	·	·	Fam108b ABPP HTS=0
CCc1cc(=O)oc2cc(C)cc(OC(C)C(=O)NCCN3CCOCC3)c12 (configuration not stated)	3	-1	10	-3	0	·
CCOC(=O)C1=C(C)N=c2s/c(=C\c3ccc(O)c([N+](=O)[O-])c3)c(=O)n2C1c1ccccc1OC (configuration not stated)	0	2	29	6	28*	45*
CC(C)(C)c1nc2scc(-c3ccc(Br)cc3)c2c(=O)o1	10	0	1	-6	27*	29*
O=C(O)c1ccc(N/N=C/C2=C(N3CCOCC3)C(=C\c3ccccc3)/CC2)cc1	4	-3	0	4	19*	22*
Cc1ccc(C(=O)NCC(=O)OCCCOC(=O)CNC(=O)c2ccc(C)c(C)c2)cc1C	-3	1	1	1	·	·

From PubChem BioAssay
